Records with an inconclusive call do not appear. Active and inactive are the calls of the source. Rule for the calls: active = hit-call score of the fitted dose curve at least 0.9, where 1 is the maximum; inconclusive = response in the unintended direction; inactive = score below 0.9.

The nature of the test: Tanguay_ZF_120hpf_TRUN_legacy: (Legacy) Oregon State University Tanguay Lab 120 Hour Post-fertilization zebrafish Assay for Truncated Body (AID 2283655). The method, then:
Tanguay_ZF_120hpf_legacy is a whole embryo, multiplexed endpoint assay using zebrafish larvae exposed for 120 hours post fertilization on a 96-well plate.Tanguay_ZF_120hpf_TRUN_legacy is one of one assay component(s) measured or calculated from the Tanguay_ZF_120hpf_legacy assay. It is designed to make measurements of zebrafish development as detected with brightfield microscopy of developing zebrafish embryos.Data from the assay component Tanguay_ZF_120hpf_TRUN_legacy was analyzed into 1 assay endpoints. This assay endpoint, Tanguay_ZF_120hpf_TRUN_legacy, was analyzed in the positive analysis fitting direction relative to DMSO as the negative control and baseline of activity. Using a type of morphology reporter, gain-of-signal activity can be used to understand changes in developmentals as they relate to the whole embryo. To generalize the intended target to other relatable targets, this assay endpoint is annotated to the zebrafish development intended target family, where the subfamily is embryonic morphogenesis.
Zebrafish husbandry: Tropical 5D wild-type adult zebrafish were housed in at an approximate density of 1000 per 100 gallon tank at the Sinnhuber Aquatic Research Laboratory, Oregon State University, Corvallis, OR. Each tank was kept at standard laboratory conditions of 28C on a 14-h light/10-h dark photoperiod in fish water consisting of reverse osmosis water supplemented with a commercially available salt (Instant Ocean). Spawning funnels were placed into the tanks the night prior, and embryos were collected and staged. To increase bioavailability, the chorion was enzymatically removed using pronase (63.6mg/ml, >/= 3.5U/mg, Sigma-Aldrich: P5147) at 4 hours post fertilization (hpf) using a custom automated dechorionator.Chemical exposures: Six hpf dechorionated embryos were placed 1 embryo per well in a 96-well plate prefilled with 90 ul of EM using automated embryo placement systems (AEPS). Ten microliters of each row of dilution plate 2 was added to 2 exposure plates. The final DMSO concentration used was 0.64% (vol/vol). Thirty-two embryos were also exposed to 5uM trimethyltin chloride (positive control). Plates were sealed to prevent evaporation and foil covered to reduce light exposure and kept in a 28C incubator. Embryos were statically exposed until 120 hpf. At 24 hpf, embryos were assessed for photomotor response using a custom photomotor response analysis tool (PRAT) and for developmental toxicity endpoints (MO24: mortality at 24 hpf, DP: developmental progression, SM: spontaneous movement, and NC: notochord distortion). At 120 hpf, locomotor activity was measured using Viewpoint Zebralab and assessed for 18 endpoints. Zebrafish acquisition and analysis program (ZAAP), a custom program designed to inventory, acquire, and manage zebrafish data, was used to collect developmental endpoints as either present or absent (i.e., binary responses were recorded). If mortality occurred for an embryo (at either 24 or 120 hpf), the non-mortality endpoints were not measured.
With `Nc1ccc(N=Nc2ccccc2)cc1`, the molecule was called inactive.

As for `CO[C@@H]1[C@H](OC(=O)NC(=O)CCl)CC[C@]2(CO2)[C@H]1[C@@]1(C)O[C@@H]1CC=C(C)C`, the outcome was inactive.

Consider `CC(O)CCO` (stereo not given), for which the call was inactive.

Consider `c1ccc2c(c1)oc1ccccc12`, for which the outcome was inactive.

`O=C(Nc1ccccc1)c1ccccc1I`: the call was inactive.

As to `Cc1ccc(N)cc1`, the outcome was inactive.

What is called AC50 is the midpoint of the concentration-response curve, whichever way the signal moves. On to `Oc1ccc2ccc3cccc4ccc1c2c34`, for which the AC50 was 46.5 µM (active).

Consider `Cc1ccc(N)c(N)c1`, for which the molecule was classed as inactive.

In the case of `Nc1ccc(Cl)cc1N`, the outcome was inactive.

As to `Cc1cccc(N)c1N`, the call was inactive.

Take `CCCCCOC(=O)c1ccccc1C(=O)OCCCCC`: the molecule was classed as inactive.

With `[As]#[In]`, the molecule was called inactive.

With `CC(C)(C)OOC(C)(C)CCC(C)(C)OOC(C)(C)C`, the outcome was inactive.

`Cc1ccc(N=C=O)cc1N=C=O`: the call was inactive.

Consider `CCCCCCCCCCCCCN1CC(C)OC(C)C1` (stereo not given), for which the molecule was called inactive.

In the case of `COC(=O)Nc1nc2ccccc2[nH]1`, the outcome was inactive.

As to `COP(=S)(OC)SCN1C(=O)c2ccccc2C1=O`, the outcome was inactive.

For the molecule `OCCOCCO`, the call was inactive.

`CC(C)N(Cc1ccccc1)C(=O)C(C)(C)C`: the outcome was inactive.

For `Clc1ccccc1Cl`, the molecule was classed as inactive.

`CNC(=O)Oc1cccc2c1OC(C)(C)C2`: the AC50 was 12.6 µM (active).

As for `CCCCCCCCOC(=O)c1ccc(C(=O)OCCCCCCCC)c(C(=O)OCCCCCCCC)c1`, the outcome was inactive.

On to `ClCCOCCCl`, for which the outcome was inactive.

With `N#CC(Br)(Br)C(N)=O`, the call was inactive.

In the case of `[Cl-].[Cl-].[Hg+2]`, the AC50 was 3.83 µM (active).

With `O=C(Oc1ccc(Br)cc1)N1CCN2CCC1CC2`, the outcome was inactive.

As for `C1=Cc2cccc3cccc1c23`, the outcome was inactive.

Turning to `CN(C)C(=O)Nc1ccc(Cl)cc1`, the result was inactive.

As to `CCOC(=O)[C@]1(c2ccccc2)Oc2ccccc2[C@@H]1N`, the molecule was classed as inactive.

Consider `CCCCCCCCn1sccc1=O`, for which the result was inactive.

For the molecule `O=[N+]([O-])c1ccc(Oc2ccc(Cl)cc2Cl)cc1`, the result was inactive.

As for `CC(C)COC(=O)c1ccccc1C(=O)OCC(C)C`, the outcome was inactive.

For `c1ccc(NNc2ccccc2)cc1`, the call was inactive.

As for `ClC1=C(Cl)[C@]2(Cl)[C@H]3[C@H]([C@@H]4C=C[C@H]3C4)[C@@]1(Cl)C2(Cl)Cl`, the outcome was inactive.

As to `CC(C)(OOC(C)(C)c1ccccc1)c1ccccc1`, the outcome was inactive.

`C[N+](C)(C)CC1CO1` (stereo not given): the molecule was called inactive.

As for `CCN(CC)CCO`, the molecule was classed as inactive.

For the molecule `CC(C)(O)c1cnn2c(-c3ccc(F)c(-c4c(F)cccc4C#N)c3)cnc2n1`, the call was inactive.

For the molecule `CN(C)[C@@H]1C(=O)C(C(N)=O)=C(O)[C@@]2(O)C(=O)C3=C(O)c4c(O)cccc4[C@@](C)(O)[C@H]3C[C@@H]12`, the outcome was inactive.

On to `c1ccc(C2CO2)cc1` (stereo not given), for which the result was inactive.
